The source of these data is ChEMBL document CHEMBL2218924, “A broad activity screen in support of a chemogenomic map for kinase signalling research and drug discovery” (Biochem J, 2013).

For assay [1], the target named is Calcium/calmodulin-dependent protein kinase type II subunit beta (Homo sapiens) (UniProt Q13554). Particulars: at 10 µM.
Assay [2] addresses Calcium/calmodulin-dependent protein kinase type 1 (Homo sapiens) (UniProt Q14012). Particulars: at 1 µM.
Assay [3] shares this target. The following applies: at 10 µM.
Assay [4] has as its target Calcium/calmodulin-dependent protein kinase type II subunit beta (Homo sapiens) (UniProt Q13554). The following applies: at 1 µM.
Assay [5] concerns the target Calcium/calmodulin-dependent protein kinase type II subunit gamma (Homo sapiens) (UniProt Q13555). Particulars: at 1 µM.
Assay [6] has the same target. The following applies: at 10 µM.
Assay [7] addresses Calcium/calmodulin-dependent protein kinase type II subunit delta (Homo sapiens) (UniProt Q13557). Particulars: at 1 µM.
For assay [8] the target is unchanged. The following applies: at 10 µM.
For assay [9], the target named is T1, Calcium/calmodulin-dependent protein kinase type IV (Homo sapiens) (UniProt Q16566).
T1 sequence (whole entry): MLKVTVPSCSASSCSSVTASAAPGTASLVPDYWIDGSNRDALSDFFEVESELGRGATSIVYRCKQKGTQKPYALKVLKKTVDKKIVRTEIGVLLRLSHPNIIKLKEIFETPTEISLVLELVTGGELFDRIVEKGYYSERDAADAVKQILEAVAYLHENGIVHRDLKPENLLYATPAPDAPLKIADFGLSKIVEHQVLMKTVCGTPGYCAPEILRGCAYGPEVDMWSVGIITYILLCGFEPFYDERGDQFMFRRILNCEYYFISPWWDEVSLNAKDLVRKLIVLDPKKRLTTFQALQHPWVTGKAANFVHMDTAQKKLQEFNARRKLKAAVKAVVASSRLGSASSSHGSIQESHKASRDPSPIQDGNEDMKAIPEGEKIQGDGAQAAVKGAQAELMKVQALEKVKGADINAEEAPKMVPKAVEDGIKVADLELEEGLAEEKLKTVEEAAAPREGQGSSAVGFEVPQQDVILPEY
The following applies: at 1 µM.

Assay [10] deals with T1, Calcium/calmodulin-dependent protein kinase type IV (Homo sapiens). The following applies: at 10 µM.

Sequence of Calcium/calmodulin-dependent protein kinase type II subunit delta (Homo sapiens) (Q13557 whole entry): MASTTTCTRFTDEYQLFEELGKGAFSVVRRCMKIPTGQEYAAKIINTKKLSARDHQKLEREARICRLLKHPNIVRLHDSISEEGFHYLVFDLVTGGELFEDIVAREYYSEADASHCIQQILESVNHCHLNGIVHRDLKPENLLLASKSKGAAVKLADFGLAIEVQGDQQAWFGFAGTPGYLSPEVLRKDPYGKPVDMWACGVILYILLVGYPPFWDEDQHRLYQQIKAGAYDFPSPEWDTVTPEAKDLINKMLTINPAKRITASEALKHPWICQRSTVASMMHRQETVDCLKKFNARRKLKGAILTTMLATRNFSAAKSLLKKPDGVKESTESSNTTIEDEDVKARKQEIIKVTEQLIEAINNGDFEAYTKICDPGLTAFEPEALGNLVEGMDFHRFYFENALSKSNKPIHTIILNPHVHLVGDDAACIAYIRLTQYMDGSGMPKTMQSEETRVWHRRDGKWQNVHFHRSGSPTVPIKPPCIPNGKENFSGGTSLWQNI
Sequence of Calcium/calmodulin-dependent protein kinase type II subunit gamma (Homo sapiens) (Q13555 whole entry): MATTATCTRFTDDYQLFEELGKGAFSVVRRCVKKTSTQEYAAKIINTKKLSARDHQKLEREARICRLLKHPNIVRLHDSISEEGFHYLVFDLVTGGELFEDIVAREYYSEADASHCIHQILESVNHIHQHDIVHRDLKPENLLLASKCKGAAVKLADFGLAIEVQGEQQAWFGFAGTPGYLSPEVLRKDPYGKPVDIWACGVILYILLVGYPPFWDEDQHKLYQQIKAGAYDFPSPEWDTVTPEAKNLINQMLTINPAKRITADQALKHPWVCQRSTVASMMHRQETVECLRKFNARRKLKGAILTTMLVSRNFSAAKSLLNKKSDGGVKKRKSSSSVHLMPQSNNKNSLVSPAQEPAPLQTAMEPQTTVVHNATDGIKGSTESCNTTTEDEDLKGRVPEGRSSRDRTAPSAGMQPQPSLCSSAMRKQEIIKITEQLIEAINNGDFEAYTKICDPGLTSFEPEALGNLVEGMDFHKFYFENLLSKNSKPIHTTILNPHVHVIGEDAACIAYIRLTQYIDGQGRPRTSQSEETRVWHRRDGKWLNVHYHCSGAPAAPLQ
Sequence of Calcium/calmodulin-dependent protein kinase type II subunit beta (Homo sapiens) (Q13554 whole entry): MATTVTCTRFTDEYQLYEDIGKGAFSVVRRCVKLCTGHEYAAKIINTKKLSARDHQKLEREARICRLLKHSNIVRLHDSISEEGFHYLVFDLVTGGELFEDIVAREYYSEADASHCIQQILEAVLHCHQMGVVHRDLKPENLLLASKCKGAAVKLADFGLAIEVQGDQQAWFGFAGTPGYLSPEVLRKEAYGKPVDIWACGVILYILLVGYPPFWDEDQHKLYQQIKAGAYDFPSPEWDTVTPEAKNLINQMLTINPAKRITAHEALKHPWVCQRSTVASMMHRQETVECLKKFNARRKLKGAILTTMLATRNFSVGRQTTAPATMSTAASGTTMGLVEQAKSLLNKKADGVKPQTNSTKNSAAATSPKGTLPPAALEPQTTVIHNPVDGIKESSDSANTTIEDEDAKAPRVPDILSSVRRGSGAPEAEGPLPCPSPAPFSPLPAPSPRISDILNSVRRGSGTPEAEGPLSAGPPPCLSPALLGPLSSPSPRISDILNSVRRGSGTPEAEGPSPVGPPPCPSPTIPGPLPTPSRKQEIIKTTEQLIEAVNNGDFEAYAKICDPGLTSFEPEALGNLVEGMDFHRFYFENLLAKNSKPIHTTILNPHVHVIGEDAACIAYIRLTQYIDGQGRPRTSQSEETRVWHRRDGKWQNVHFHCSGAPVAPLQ
Sequence of Calcium/calmodulin-dependent protein kinase type 1 (Homo sapiens) (Q14012 whole entry, looked up): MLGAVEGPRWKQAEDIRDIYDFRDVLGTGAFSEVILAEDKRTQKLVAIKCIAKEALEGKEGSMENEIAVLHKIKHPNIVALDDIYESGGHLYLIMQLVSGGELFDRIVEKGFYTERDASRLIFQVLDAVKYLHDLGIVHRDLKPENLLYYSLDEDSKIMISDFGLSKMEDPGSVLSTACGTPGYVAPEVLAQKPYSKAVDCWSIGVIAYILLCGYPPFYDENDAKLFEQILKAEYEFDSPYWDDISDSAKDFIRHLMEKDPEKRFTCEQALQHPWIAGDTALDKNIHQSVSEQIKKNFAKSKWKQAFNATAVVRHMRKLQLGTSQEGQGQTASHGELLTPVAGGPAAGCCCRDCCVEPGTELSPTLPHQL

Regarding `CN[C@@H]1C[C@H]2O[C@@](C)([C@@H]1OC)n1c3ccccc3c3c4c(c5c6ccccc6n2c5c31)C(=O)NC4`, the residual activity in [1] came to 0%.
As to `C[S+]([O-])c1ccc(-c2nc(-c3ccc(F)cc3)c(-c3ccncc3)[nH]2)cc1` (stereo not given), the residual activity was determined as 115% in assay [2]; 99% in assay [3]; 114% in [4]; 98% in [1]; 103% in assay [5]; 100% in assay [6]. Further, the residual activity in assay [7] was determined as 108%; in assay [8], 89%; in [9] it was 113%; in [10] it was 98%.
Turning to `COc1cc2ncnc(Nc3ccc(OCc4ccccc4)cc3)c2cc1OC`, the residual activity amounted to 92% in assay [2]; 57% in assay [3]; 106% in assay [4]; 95% in [1]; 109% in assay [5]; 93% in [6]. Also, the residual activity in assay [7] amounted to 100%; in [8], 83%; in assay [9] it was 92%; in assay [10] it was 91%.
Regarding `COc1ccc2c(c1)/C(=C/c1cnc[nH]1)C(=O)N2`, the residual activity in [3] came to 77%; in assay [5] it was 49%; in [6], 10%; in assay [7] it was 42%; in assay [8], 8%.
Turning to `COc1ccc2c(c[n+](C)c3c4cc5c(cc4ccc23)OCO5)c1OC`, the residual activity in assay [3] came to 86%; in [4] it was 80%; in assay [1], 55%; in assay [6] it was 70%; in assay [8] it was 85%; in assay [10] it was 69%.
Take `COC(=O)[C@@]1(O)C[C@H]2O[C@]1(C)n1c3ccccc3c3c4c(c5c6ccccc6n2c5c31)C(=O)NC4`: the residual activity is 6% in [2]; 1% in [3]; 0% in assay [4]; -1% in assay [1]; 1% in assay [5]; 0% in assay [6]. Moreover, the residual activity in [7] was 0%; in [8] it was 1%; in assay [9], 24%; in assay [10], 11%.
As to `CCc1nc(-c2ccc(OC)cc2)[nH]c1-c1ccncc1`, the residual activity in assay [2] came out at 108%; in assay [3] it was 101%; in assay [1], 76%; in assay [7], 110%; in assay [8] it was 80%.
On to `O=[N+]([O-])/C=C/c1ccc2c(c1)OCO2`, for which the residual activity came out at 108% in assay [2]; 84% in [3]; 90% in assay [4]; 84% in [1]; 107% in assay [5]; 100% in assay [6]. The residual activity in assay [7] worked out at 109%; in assay [8] it was 97%; in [9] it was 132%; in [10], 14%.
For `O=C1c2ccccc2-c2nc3nnnn3nc21`, the residual activity in assay [2] is 107%; in assay [3], 100%; in assay [4], 105%; in [6] it was 105%; in assay [7], 104%; in assay [8], 103%. Moreover, the residual activity was 122% in assay [9] and 113% in assay [10].
For the compound `CCn1cnc2c(Nc3cccc(Cl)c3)nc(N[C@@H]3CCCC[C@@H]3N)nc21`, the residual activity in assay [2] is 84%; in assay [3] it was 27%; in [4], 93%; in [1], 45%; in assay [5], 43%; in assay [6] it was 10%. In addition, the residual activity in assay [7] was 44%; in [8] it was 10%; in assay [9] it was 77%; in [10] it was 17%.
With `CC(C)(C)c1cc(C=C(C#N)C#N)cc(Br)c1O`, the residual activity in [2] stood at 121%; in assay [3], 105%; in assay [5] it was 102%; in assay [6], 55%; in assay [7], 104%; in assay [8], 46%. The residual activity in [9] stood at 115%; in assay [10], 83%.
Take `CC(C)[C@H](CO)Nc1nc(Nc2cccc(Cl)c2)c2ncn(C(C)C)c2n1`: the residual activity in assay [2] was found to be 93%; in assay [3], 78%; in [4], 95%; in [1], 68%; in assay [5] it was 100%; in assay [6], 42%. The figures for the residual activity in assay [7], in [8] and in assay [10] were 99%, 46% and 60%, respectively.
In the case of `N/C(=N\[N+](=O)[O-])N/N=C\c1ccc(-c2cccc([N+](=O)[O-])c2)o1`, the residual activity in assay [2] is 93%; in [3], 49%; in assay [4], 92%; in assay [1] it was 76%; in assay [5], 91%; in assay [6], 53%.
On to `COc1cc(OC)c(/C=C2\C(=O)Nc3ccccc32)c(OC)c1`, for which the residual activity in assay [2] turned out to be 96%; in assay [3], 82%; in assay [4], 102%; in assay [1], 76%; in assay [5] it was 105%; in assay [6], 96%. The residual activity in [7] came to 107%; in assay [8], 89%; in assay [10], 101%.
In the case of `O=C1NC(=O)c2c1c1c3ccccc3n3c1c1c2c2ccccc2n1C1CCC3O1`, the residual activity in assay [2] stood at 63%; in assay [3], 48%; in [4] it was 32%; in assay [1], 32%; in [5], 0%; in [6] it was 1%. Also, the residual activity in assay [7] was -1%; in assay [8], 5%; in [9], 90%; in assay [10], 100%.
Turning to `O=c1[nH]c2ccccc2n1C1CCN(Cc2ccc(-c3nc4cc5[nH]cnc5cc4nc3-c3ccccc3)cc2)CC1`, the residual activity in assay [2] was 103%; in assay [3], -5%; in assay [4], 94%; in assay [1], 6%; in [5], 104%; in [6], 16%. The residual activity came out at 102% in [7], 2% in [8], 130% in assay [9] and 49% in assay [10].
Regarding `c1cc(-c2cnn3cc(-c4ccc(OCCN5CCCCC5)cc4)cnc23)ccn1`, the residual activity was determined as 61% in [3]; 48% in assay [4]; 8% in assay [1]; 39% in assay [5]; 7% in assay [6]; 40% in assay [7]. Further, the residual activity in [8] was 6%; in [10], 87%.
Turning to `O=C1Nc2ccc3ncsc3c2/C1=C/c1c[nH]cn1`, the residual activity is 72% in assay [2]; 22% in [3]; 13% in assay [4]; 3% in assay [1]; 21% in assay [5]; -1% in assay [6]. Further, the residual activity in [7] amounted to 18%; in [8], 4%; in [9] it was 80%; in [10], 24%.

Usually residual activity stands for the signal under treatment as a percentage of the control signal.
